HCMV antiviral – inhibitors of human cytomegalovirus. HFF cells, HCMV-luciferase reporter, 72 h; hits give low values. activity change, negative = inhibition, % at 57.5 µM. 410,000 tested, 4.5% active; in the data active = activity change below about -60%; inconclusive = no clear call, values can overlap the other calls; inactive = above about -39%
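HFF cells seeded 16 h at 37C, treated with compounds, infected with luciferase-reporter HCMV at MOI 1 PFU/cell; luciferase read at 72 h post infection, normalized to buffer-only and Salinomycin controls.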
MARV entry inh – inhibitors of Marburg virus binding or cell entry | Marburg virus pseudotyped entry inhibition, cell reporter | AID 540276 | Potency, µM (titrated, usually from 37.8 µM), hits mostly inhibitors | 300,000 tested, 1.8% active; calls by dose curve; tested in HEK293 cells
Vaccinia mCherry – vaccinia inhibition (mCherry reporter) | Vaccinia virus mCherry reporter infection, fluorescence | Potency, µM (doses to about 36.5 µM), usual class: inhibitors | 310,000 tested, 0.63% active | AID 720579; calls by dose curve; tested in A549 cells; also: nearly all actives have a fitted effect of over 35% in size
FMDV inh – foot and mouth disease virus antiviral activity. AID 1159524. 410,000 tested, 1.2% active. FMDV antiviral cell-based qHTS. Potency, µM (top dose mostly 57.9 µM), usual class: inhibitors; calls by dose curve; tested in HEK293T cells; also: read-out not given here; nearly all actives have a fitted effect of over 45% in size
Lassa entry inh – inhibitors of Lassa virus binding or cell entry. Potency, µM (doses to about 37.9 µM), actives largely listed as inhibitors. 300,000 tested, 1.2% active. Lassa virus pseudotype entry inhibition, cell reporter. AID 540256; calls by dose curve; tested in HEK293 cells; also: nearly all actives have a fitted effect of over 50% in size
VACV Venus inh – inhibitors of vaccinia virus (Venus reporter) | Potency, µM (series often up to 36.5 µM), hits mostly inhibitors | AID 720580 | 330,000 tested, 0.46% active | Vaccinia virus Venus reporter expression, fluorescence; calls by dose curve; tested in A549 cells; also: nearly all actives have a fitted effect of over 30% in size
Numbers stand for hits; 0 = inactive; ? = inconclusive; - = no result given; + = active, no number; ! = not active in a repeat; [ ] = another dose, or the depositor's remark. This is a sample that favours compounds with a hit; in the whole collection about 6.5% have one here.

SMILES	HCMV antiviral	MARV entry inh	Vaccinia mCherry	FMDV inh	Lassa entry inh	VACV Venus inh
CC(C)COC(=O)c1ccc2[nH]c(O)c(C=Nc3ccc(S(N)(=O)=O)cc3)c2c1	-	-	-	-	0.996µM	-
O=S(=O)(NC1CC1)c1ccc(S(=O)(=O)N2CCCC(c3nc(-c4cccnc4)no3)C2)cc1 (stereo not drawn)	-66	?	0	?	0	0
Cc1ccc(NC(=O)c2nnn(CC(=O)Nc3ccccc3)c2N)cc1C	0	11µM	0	0	0	0
Cc1cc(Nc2ccccc2O)nc(C)n1	0	0	0	0	0	0
CN(C(=O)/C=C/c1ccc2c(c1)OCO2)c1ccccc1	0	0	0	0	0	0
Cc1ccc(-n2nc3c(=O)n(C(C)C(=O)NCc4ccccc4C)nc(C)c3c2C)cc1 (stereo not drawn)	0	-	0	?	0	0
CCc1cccc(NC(=O)CCNS(=O)(=O)c2cc(Br)cnc2N)c1	-77.3	-	-	0	-	-
CCC(C(=O)NCCc1ccc(C)cc1)n1nc(C)c2c(C)n(-c3ccccc3)nc2c1=O (stereo not drawn)	?	-	-	0	-	-
CC1(C)c2[nH]c3ccccc3c2C[C@H]2C(=O)N(Cc3ccc(F)cc3)C(=O)N21	0	-	-	?	-	-
Cc1cc(C)c(C)c(C(=O)CSc2nnc(-c3ccc4[nH]c(C)c(C)c4c3)o2)c1C	?	?	-	?	?	0
Cn1c(N)c(C(=O)COC(=O)/C=C/c2ccc(Cl)cc2)c(=O)n(C)c1=O	0	0	0	?	0	0
Cc1noc(C)c1CSc1nc2sc(C)c(C)c2c(=O)n1C1CCCC1	0	12µM	-	0	0	-
CC(=O)C(=Cc1ccc(-c2ccccc2)cc1)C(=O)c1ccccc1	0	-	0	22µM	-	0
CC1=CC(C)(C)n2c(O)c(C3=NC(=S)NC3=O)c3cc(OC(=O)c4cccc5ccccc45)cc1c32	-71.6	0	0	?	0	0
Oc1ccc(Cl)cc1CN1CCOc2c(O)cc(-c3nc4ccccc4s3)cc2C1	-	-	0	0	-	0
Cc1cc(=O)[nH]c(NN=Cc2cc(Br)ccc2O)n1	-100	2µM	2µM	0	10µM	?
COc1cc(=O)n(C)c2c(OC[C@@H](O)C(C)(C)O)cccc12	-	0	-	-	-	-
Cn1cnc(S(=O)(=O)N2CCCCN3[C@H](CO)[C@H](c4ccc(C#CC5CC5)cc4)[C@@H]3C2)c1	0	-	-	-	-	-
CCOc1ccc(N(CC(=O)Nc2ccc3c(c2)OCCO3)S(=O)(=O)c2c(C)noc2C)cc1	0	0	0	0	-	0
CCn1cc(CNC(=O)c2ccc(OC3CCN(Cc4ccccn4)CC3)cc2)cn1	-71	0	?	?	?	0
OC(CN1C2=NCCCN2c2ccccc21)c1ccc2c(c1)OCO2 (stereo not drawn)	0	0	-	0	0	0
CCCc1nc2ccccc2c(=O)n1CCc1ccccc1	0	?	0	?	2.5µM	0
CCC(=O)C1=C(c2cccc([N+](=O)[O-])c2)N(C(=O)CC)n2c(nnc2C2CCCCC2)S1	-99	-	?	0	?	?
Cc1cccc(OCC(=O)Nc2ccc3c(c2)nc(CN2CCCCC2)n3C)c1	?	?	0	13µM	?	0
C=C1C=C(C)n2ncc(C(=O)Nc3ccc(C)cn3)c2N1	-	-	0	-	-	0
SMILES	HCMV antiviral	MARV entry inh	Vaccinia mCherry	FMDV inh	Lassa entry inh	VACV Venus inh
CCOc1ccc2nc(C)cc(Nc3cccc([N+](=O)[O-])c3)c2c1	-97.0	?	11.2µM	0	?	?
O=C1OC(c2ccccc2)(c2ccc3cc(O)ccc3c2)c2ccccc21 (stereo not drawn)	0	5.6µM	7.9µM	0	0	?
N#CCCn1cc(C(=O)Nc2ccccc2Br)c(-c2cccs2)n1	?	?	-	0	0	-
O=C(NCCc1cccs1)c1ccc(Cl)c(Cl)c1	0	?	?	0	0	?
Cc1ccc(-n2nc3c(=O)n(C(C)C(=O)NCCC4=CCCCC4)nc(C)c3c2C)cc1 (stereo not drawn)	-61.4	-	-	14.1µM	-	-
COc1ccc(OC)c(-c2cc(Cl)c3c(c2)CC(CNC(=O)C(C)N2CCOCC2)O3)c1 (stereo not drawn)	-	-	0	0	-	0
CSc1nc(C(=O)N2CCOc3ccc(CN4CCN(Cc5ccccn5)CC4)cc3C2)cs1	-	-	0	0	-	0
COc1ccc(/C=C2\CCCC3C2=NN(C(=O)c2scnc2C)C3c2ccc(OC)c(OC)c2)cc1OC (stereo not drawn)	0	?	-	0	5.2µM	-
CCN(c1ccccc1)S(=O)(=O)c1ccc(N)c(OC)c1	0	3.16µM	0	0	?	0
COC(=O)c1ccccc1NC(=O)CN1CCOCC1	0	0	-	0	0	-
Cc1cc(C(=O)COC(=O)c2ccc[nH]c2=O)c(C)n1C	0	0	0	0	0	0
C[C@H]1CC[C@H]2C(=O)N[C@H](Cc3ccccc3)C(=O)N2[C@H]1c1ccccc1	-	0	-	-	-	-
CCCCN1C(=O)N(c2ccc(Br)cc2)C(=O)C1c1nnnn1-c1c(C)cccc1Cl (stereo not drawn)	0	-	-	-	-	-
O=C(O)[C@H]1/C(=C/CO)O[C@@H]2CC(=O)N21	-	-	0	-	-	0
CCN(CC)c1ccc2cc(-c3nc4ccccc4n3C)c(=O)oc2c1	-78.9	0	?	0	0	?
CCOC(=O)N1CCC(NC(=O)c2ccc3c(c2)N=C(C)c2c(C)ccc(C)c2S3)CC1	-93	-	-	0	-	-
O=c1[nH]c(=S)[nH]c2c1C(c1ccc(F)cc1)OC(C1CCCCC1)C2 (stereo not drawn)	0	-	0	0	-	0
CCOc1ccccc1NC(=O)Nc1cc2c(cc1N1CCCCC1)n(CC)c(=O)n2CC	-62	-	0	0	?	0
Cc1ccc(-c2n[nH]c(=S)n2/N=C/C=C/c2ccccc2[N+](=O)[O-])cc1	0	0	0	0	13µM	0
CCCCn1c(N)c(N(CCOC)C(=O)CSCc2ccccc2C)c(=O)[nH]c1=O	-97	0	0	0	0	0
Cc1cc(-n2c(C)cc(C(=O)COc3cc(F)ccc3[N+](=O)[O-])c2C)no1	?	-	-	0	-	-
O=C(Nc1cccc(S(=O)(=O)c2cccc(NC(=O)C3CC3)c2)c1)C1CC1	?	?	0	-	21µM	?
O=C(NCCCN1CCOCC1)c1cc2c(=O)[nH]c3ccccc3c2s1	0	10µM	0	0	0	0
O=C1NCCSC1c1ccccc1 (stereo not drawn)	0	0	0[7.34 µM]	0	0	0[7.34 µM]
CCc1nn2c(=O)c(S(=O)(=O)Nc3ccc(C)c(C)c3)c(C)nc2s1	-88	0	0	0	0	0
SMILES	HCMV antiviral	MARV entry inh	Vaccinia mCherry	FMDV inh	Lassa entry inh	VACV Venus inh
O=C(Nc1ccc(Oc2ccccc2)cc1)c1ccc2sc([C@H]3C[C@H](O)[C@@H](CO)O3)nc2c1	-100	-	?	16µM	-	?
CCCCNC(=O)c1nc2ccccc2nc1-c1ccc(F)c(F)c1	0	-	-	-	-	-
C#CCOCCOCCOCCNc1nc(N2CCN(C(=O)CCCCCCCCCCNC(=O)Cn3cc(CCCCCN)nn3)CC2)nc(N2CCN(C(=O)CCCCCCCCCCNC(=O)[C@H](CO)n3cc(CCCCCN)nn3)CC2)n1	-	-	0	0	-	?
COc1ccc(S(=O)(=O)Nc2ccc(Nc3ccccc3)cc2)cc1	-70	-	-	0	-	-
CCc1nc(N)nc(N)c1-c1ccc(Cl)cc1	-98.6	?	8.91µM!	0	3.26µM	?
CCNC(=O)CN(c1ccccc1)S(=O)(=O)c1ccc(Cl)cc1	0	0	-	0	0	-

Screening data (PubChem)
